Experimental findings from PubChem BioAssay (NCATS) are described below.

Records with an inconclusive call do not appear. Calls of active or inactive are those of the source. Calls follow the shape of the dose curve; as a rule, active = well fitted inhibition curve with a large enough effect; inconclusive = small, poorly fitted or top-dose-only effect; inactive = flat fitted curve, though single readings scatter.

This assay relates to Zika virus NS2B-NS3 protease. As to the kind of experiment: Primary screen GU AMC qHTS for Zika virus inhibitors (AID 1347154).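 Also: 0% = no-inhibitor control and -100% = no-enzyme control; nearly all actives have a fitted effect of over 70% in size.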 The following applies: Zika NS2B-NS3 unlinked protease, AMC fluorogenic substrate; series mostly up to 54.1 µM; activity change, negative = inhibition: at the top concentration. A digest of the protocol:
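Fluorogenic AMC-substrate cleavage by noncovalent NS2B-NS3 protease complex (25 nM, pH 8.0 Tris buffer with Tween 20) followed for 15 minutes at room temperature (~20% conversion). Percent inhibition from ex340/em450 signal change, fitted by 4-parameter Hill equation.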
In general terms: Quantitative high-throughput screening tests each substance at several concentrations.
As to `CN1CCC[C@@H]1c1cccnc1`, the “activity change, negative = inhibition” value is 6.19% (inactive).

In the case of `COc1cc(-c2ccc(=O)[nH]n2)ccc1OC(F)F`, the Potency result is “inactive”.

Consider `C[C@@H]1C[C@H]2[C@@H]3CCC4=CC(=O)C=C[C@]4(C)[C@@]3(F)[C@@H](O)C[C@]2(C)[C@H]1C(=O)CO`, for which the “activity change, negative = inhibition” value was -0.653% (inactive).

Consider `CN(C)/N=N/c1nc[nH]c1C(N)=O`, for which the “activity change, negative = inhibition” value was 3.15% (inactive).

Consider `CC1(C)O[C@@H]2C[C@H]3[C@@H]4C[C@H](F)C5=CC(=O)C=C[C@]5(C)[C@H]4[C@@H](O)C[C@]3(C)[C@]2(C(=O)CO)O1`, for which the “activity change, negative = inhibition” value is -1.9% (inactive).

As to `COc1cccc2c1C(=O)c1c(O)c3c(c(O)c1C2=O)C[C@@](O)(C(=O)CO)C[C@@H]3O[C@H]1C[C@H](N)[C@H](O)[C@H](C)O1`, the “activity change, negative = inhibition” value is -4.23% (inactive).

Take `O=C(OCC(O)CO)c1ccccc1Nc1ccnc2cc(Cl)ccc12` (stereo not drawn): the “activity change, negative = inhibition” value was -3.56% (inactive).

Regarding `CCOC(=O)n1ccn(C)c1=S`, the “activity change, negative = inhibition” value is -2.66% (inactive).

For the compound `CN(C)CCOc1ccccc1Cc1ccccc1`, the “activity change, negative = inhibition” value is -5.53% (inactive).

As to `CC(=O)Oc1ccc(C(=C2CCCCC2)c2ccc(OC(C)=O)cc2)cc1`, the “activity change, negative = inhibition” value was -4.67% (inactive).

Consider `Cc1c(C)n(CCN(C)C)c2ccc(C(=O)OCCN(C)C)cc12`, for which the “activity change, negative = inhibition” value was -5.8% (inactive).

In the case of `C/C=C(/C(=C/C)c1ccc(O)cc1)c1ccc(O)cc1`, the “activity change, negative = inhibition” value is -10.9% (inactive).

For `CCN1CCCC1=O`, the “activity change, negative = inhibition” value is -2.42% (inactive).

`NC(CO)(CO)CO`: the “activity change, negative = inhibition” value was 0.809% (inactive).

As for `CC1(C)OC[C@@H](COC(=O)CCc2ccc(OC[C@@H](O)CNCCNC(=O)N3CCOCC3)cc2)O1`, the “activity change, negative = inhibition” value was 2.41% (inactive).

Consider `C[C@]12CC[C@H]3[C@@H](CCC4=CC(=O)CC[C@@]43C)[C@@H]1CC[C@@H]2C(=O)CO`, for which the “activity change, negative = inhibition” value is -1.03% (inactive).

Consider `COc1ccc(OC)c(C(O)CNC(=O)CN)c1` (stereo not drawn), for which the “activity change, negative = inhibition” value is -4.66% (inactive).

Consider `CC(=O)OCC(=O)[C@@]1(O)[C@H](C)C[C@H]2[C@@H]3CCC4=CC(=O)C=C[C@]4(C)[C@@]3(F)[C@@H](O)C[C@@]21C`, for which the “activity change, negative = inhibition” value was 4.04% (inactive).
